Experimental data published in the supplement of paper PMC12340641.
Structures can show the parent of a compound that is named as a salt.

Key:
[1] = biological target: IKZF1 (dCK*-IKZF1 fusion in HEK293FT) (UniProt Q13422); assay: inhibition of IKZF1 HTRF signal (DMSO = 0%, pomalidomide 10 uM = 100%); higher = lower IKZF1 protein level; details: compound concentration: 5 uM, overnight (~20 h)
Outline: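 Values are percent inhibition of IKZF1 signal, normalised plate by plate against vehicle and a reference degrader. HEK293FT cells stably expressing an IKZF1 fusion were seeded at 2000 per well in 384-well plates and exposed to 5 μM compound in single wells overnight at 37 °C. After 30 min lysis at room temperature, lysates were incubated overnight with a commercial HTRF total-IKZF1 antibody kit, and the background-subtracted 665/620 nm time-resolved FRET ratio was read. On each plate, vehicle was set at 0% and the reference degrader at 100%.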

HEK293FT dCK*-only = assay: relative growth in counter assay (no AraC = 100%, AraC + DMSO = 0%); higher = more growth rescue independent of IKZF1; details: compound concentration: 5 uM; AraC concentration: 0.3 uM; overnight pretreatment + 4 days AraC
Outline: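 This counter assay used HEK293FT cells expressing only an engineered kinase construct, seeded at 300 per well in 384-well plates. Compound was added at 5 μM 2 h after seeding, and after overnight at 37 °C the cells received a nucleoside suicide substrate at 0.3 μM plus medium for 4 days. On day 5, nuclei stained with Hoechst 33342 were counted by imaging, and relative growth was normalised per plate; wells without suicide substrate were set at 100% and wells with substrate plus vehicle at 0%.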

HEK293FT dCK*-IKZF1 = assay: relative growth recovery (pomalidomide 10 uM = 100%, DMSO = 0%); higher = more growth rescue (IKZF1 fusion degradation); details: compound concentration: 5 uM; AraC concentration: 0.3 uM; overnight pretreatment + 4 days AraC
Outline: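 On day 5, whole-well imaging was used to count Hoechst 33342-stained nuclei of HEK293FT cells stably carrying a deoxycytidine kinase–IKZF1 fusion. These cells had received 5 μM compound 2 h after seeding, followed after overnight at 37 °C by a nucleoside suicide substrate at 0.3 μM plus medium for 4 days. Growth recovery was normalised on each plate against a reference degrader and vehicle, which defined 100% and 0%, and values are duplicate means from separate days.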

Sequence of IKZF1 (dCK*-IKZF1 fusion in HEK293FT) (Q13422 whole entry, looked up, the tested form may be a part): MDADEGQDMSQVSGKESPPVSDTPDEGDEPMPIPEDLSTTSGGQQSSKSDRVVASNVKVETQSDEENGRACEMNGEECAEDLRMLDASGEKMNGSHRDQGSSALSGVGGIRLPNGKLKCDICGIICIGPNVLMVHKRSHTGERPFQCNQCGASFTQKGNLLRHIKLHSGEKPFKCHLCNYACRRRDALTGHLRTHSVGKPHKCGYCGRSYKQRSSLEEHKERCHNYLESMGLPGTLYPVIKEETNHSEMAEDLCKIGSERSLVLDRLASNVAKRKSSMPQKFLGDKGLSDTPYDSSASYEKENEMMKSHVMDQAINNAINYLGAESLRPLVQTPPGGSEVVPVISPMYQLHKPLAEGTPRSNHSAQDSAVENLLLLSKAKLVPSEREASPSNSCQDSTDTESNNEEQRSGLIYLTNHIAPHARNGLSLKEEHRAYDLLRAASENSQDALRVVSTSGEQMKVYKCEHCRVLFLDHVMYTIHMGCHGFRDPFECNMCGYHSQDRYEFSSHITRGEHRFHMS

| SMILES | inhibition of IKZF1 HTRF signal [1] | relative growth in counter assay (HEK293FT dCK*-only) | relative growth recovery (HEK293FT dCK*-IKZF1) |
| --- | --- | --- | --- |
| O=C(O)c1cc([N+](=O)[O-])ccc1NCCCc1ccccc1 | -22.5% | -2.81% | -1.86% |
| COc1cc(NS(=O)(=O)c2ccc(N)cc2)ncn1 | -31.4% | -5.7% | -0.825% |
| S=C(NCc1ccc2c(c1)OCO2)N1CCN(c2ncnc3c2oc2ccccc23)CC1 [Amuvatinib (MP-470)] | -37.4% | -17.4% | -0.14% |
| O=c1[nH]c(=O)n([C@H]2C[C@H](O)[C@@H](CO)O2)cc1F | -24.3% | -31.1% | -9.89% |
| O=C(/C=C/c1ccc(O)c(O)c1)OCCc1ccccc1 [caffeic-acid-phenethyl-ester] | -31.4% | -29% | -7.03% |
| CC[C@]1(O)C[C@H]2CN(CCc3c([nH]c4ccccc34)[C@@](C(=O)OC)(c3cc4c(cc3OC)N(C)[C@H]3[C@@](O)(C(=O)OC)[C@H](OC(C)=O)[C@]5(CC)C=CCN6CC[C@]43[C@@H]65)C2)C1 [Vinblastine Sulfate] | -11.7% | -33.4% | -11.7% |
| Cc1ccc2c(=O)c3ccccc3n(CCCN)c2c1C | -12.2% | -35.5% | -14.4% |
| CN1CCN(C2=Nc3ccccc3Sc3ccc(Cl)cc32)CC1 [Clothiapine] | 23.7% | 0.53% | 0.605% |
| CNCCC(Oc1ccc(C(F)(F)F)cc1)c1ccccc1 (stereo not given) | -36.8% | 6.85% | 0.235% |
| O=C1OC2(c3ccc(O)cc3Oc3cc(O)ccc32)c2ccccc21 | 28.2% | -3.82% | -3.9% |
| O=C1c2ccccc2C(Cc2ccncc2)(Cc2ccncc2)c2ccccc21 | -38.8% | -4.37% | 5.88% |
| O=c1[nH]c2ccccc2n1C1CCN(CCOc2ccccc2)CC1 [oxiperomide] | 23.7% | -11.6% | 2.25% |
| C[C@@H]1CC(=O)NN=C1c1ccc(NN=C(C#N)C#N)cc1 | -27.1% | 11.2% | -2.62% |
| CCOC(=O)CC(=O)N1CCSC1COc1ccccc1OC (stereo not given) [Moguisteine] | -1.23% | 6.33% | -0.775% |
| COC(=O)C1=C(C)NC(C)=C(C(=O)OC/C=C/c2ccccc2)C1c1cccc([N+](=O)[O-])c1 (stereo not given) [Pranidipine] | 13.9% | -3.72% | -0.3% |
| NC(=O)c1ccc[n+]([C@@H]2O[C@H](COP(=O)(O)OP(=O)(O)OC[C@H]3O[C@@H](n4cnc5c(N)ncnc54)[C@H](O)[C@@H]3O)[C@@H](O)[C@H]2O)c1 | -23.1% | 5.09% | 1.08% |
| CCC1(O)CC2CN(CCc3c([nH]c4ccccc34)[C@@](C(=O)OC)(c3cc4c(cc3OC)N(C=O)C3[C@]45CCN4CC=C[C@@](CC)([C@@H](OC(C)=O)[C@]3(O)C(=O)OC)[C@H]45)C2)C1 (stereo not given in full) [Vincristine sulfate] | -23.3% | -33.7% | -11.8% |
| Nc1ncnc2c1ncn2[C@@H]1O[C@H](COP(=O)(O)OP(=O)(O)OP(=O)(O)OP(=O)(O)OC[C@H]2O[C@@H](n3cnc4c(N)ncnc43)C(O)C2O)C(O)C1O (stereo not given in full) [P1,P4-DI(adenosine-5')tetraphosphate ammonium salt] | -38% | 5.12% | 1.01% |
| c1ccc(C(NCc2cccnc2)(c2ccccc2)c2ccccc2)cc1 | -26.2% | 3.05% | -0.7% |
| NC(=O)c1cn([C@@H]2O[C@H](CO)[C@@H](O)[C@H]2O)c2ncnc(N)c2c1=O | -11.4% | -10.5% | -1.56% |
| Oc1ccc(Cl)c2cccnc12 | -32.6% | -6.2% | -1.79% |
| CN1CCCC1CCOC(C)(c1ccccc1)c1ccc(Cl)cc1 (stereo not given) [Clemastine fumarate] | 11% | 6.63% | 5.08% |
| CC[C@@]1(O)C(=O)OCc2c1cc1n(c2=O)Cc2cc3c(CN(C)C)c(O)ccc3nc2-1 [Topotecan HCl] | 54.2% | -34.6% | -13.3% |
| Cc1cc(/C=C/c2ccc3cc(N(C)C)ccc3[n+]2C)c(C)n1-c1ccccc1.Cc1cc(/C=C/c2ccc3cc(N(C)C)ccc3[n+]2C)c(C)n1-c1ccccc1 [pyrvinium] | 76.3% | -34.4% | -13.1% |
| CCn1c(=O)[nH]c2cc(Cl)c(Cl)cc21 | -7.25% | 6.81% | -1.89% |
